# Data from PubChem BioAssay (EPA / NIEHS).
# The source made the active and inactive calls. Rule for the calls: active = hit-call score of the fitted dose curve at least 0.9, where 1 is the maximum; inactive = score below 0.9.
# Read-out: Interleukin-1 alpha (IL1a), IL1A (gene 3552)
# Assay: BSK_BE3C_IL1a: BioMAP Diversity Plus: BE3C Assay for Interleukin-1 alpha (IL1a) Biomarker Activity (AID 2283016)
# Details: primary human bronchial epithelial cells; actives raise or lower the signal
# Experimental: BSK_BE3C is a cell-based, multiplexed-readout assay that uses bronchial epithelial cell, a human lung primary cell, with measurements taken at 24 hours after chemical dosing in a 96-well plate.BSK_BE3C_IL1a is an assay component measured in the BSK_BE3C assay. It measures IL-1a antibody related to regulation of gene expression using ELISA technology.Data from the assay component BSK_BE3C_IL1a was analyzed into 1 assay endpoint. This assay endpoint, BSK_BE3C_IL1a, was analyzed with bidirectional fitting relative to DMSO as the negative control and baseline of activity. Using a type of binding reporter, gain or loss-of-signal activity can be used to understand changes in the signaling as they relate to the gene IL1A. Furthermore, this assay endpoint can be referred to as a primary readout, because this assay has produced multiple assay endpoints where this one serves a signaling function. To generalize the intended target to other relatable targets, this assay endpoint is annotated to the cytokine intended target family, where the subfamily is interleukins.
# The levels of cell surface (or secreted, indicated by the prefix "s") biomarker endpoints were measured by ELISA. Overt cytotoxicity to cells in confluent adherent cultures (all systems other than the BT system) was assessed by measuring total protein levels using sulforhodamine B (SRB) staining in parallel cultures at the time of biomarker measurements, indicated as SRB endpoints. For proliferation assays for adherent cell types, individual cell types are cultured at sub-confluence and relative cell numbers quantified by SRB staining at time points optimized for each system (48 h: 3C and CASM3C systems; 72 h: BT and HDF3CGF systems; 96 h: SAg system). SRB was performed by staining cells with 0.1% SRB after fixation with 10% TCA and reading wells at 560 nm.Viability and proliferation of PBMC (T cells) was quantified by Alamar Blue reduction for the SAg and BT systems. For PBMC viability (referred to as PBMC Cytotoxicity within the assay endpoint names), cells were plated (75,000/well in a 96-well plate) and then chemical samples added for 1 h before addition of activators, SEB and TSST-1 (20 ng/mL final concentration each). Cells were incubated for 90 h. Then, Alamar Blue (20 uL/well) (Invitrogen, Cat DAL1100) was added for 6 h, and the plates were read with a fluorescence microplate reader at 546/580 nm (excitation/emission). For PBMC proliferation, cells were plated and activated as above but incubated for only 16 h prior to addition of Alamar Blue. Plates were read after 6 h.
SMILES,outcome,AC50
CC(C)[C@H](C(=O)O[C@H](C#N)c1cccc(Oc2ccccc2)c1)c1ccc(Cl)cc1,inactive,
COP(=O)(OC)OC(Br)C(Cl)(Cl)Br (stereo not given),,29.8 µM (active)
CC(C1CC1)C(O)(Cn1cncn1)c1ccc(Cl)cc1 (stereo not given),inactive,
CCCSP(=O)(OCC)Oc1ccc(Br)cc1Cl (stereo not given),inactive,
CNC(=O)ON=C(SC)C(=O)N(C)C,inactive,
C#CC(C)(C)NC(=O)c1cc(Cl)cc(Cl)c1,inactive,
CSc1nc(NC(C)C)nc(NC(C)C)n1,inactive,
Nc1nc(N)nc(NC2CC2)n1,inactive,
CCCCSP(=O)(SCCCC)SCCCC,inactive,
CCC(=O)Nc1ccc(Cl)c(Cl)c1,inactive,
CCCSP(=O)(OCC)SCCC,inactive,
CCC(CC)Nc1c([N+](=O)[O-])cc(C)c(C)c1[N+](=O)[O-],inactive,
CCNc1nc(Cl)nc(NC(C)(C)C#N)n1,inactive,
CNC(=O)ON=C(C)SC,inactive,
CNc1cnn(-c2cccc(C(F)(F)F)c2)c(=O)c1Cl,inactive,
CC[C@H](C)[C@H]1O[C@]2(C=C[C@@H]1C)C[C@@H]1C[C@@H](C/C=C(\C)[C@@H](O[C@H]3C[C@H](OC)[C@@H](O[C@H]4C[C@H](OC)[C@@H](NC)[C@H](C)O4)[C@H](C)O3)[C@@H](C)/C=C/C=C3\CO[C@@H]4[C@H](O)C(C)=C[C@@H](C(=O)O1)[C@]34O)O2,,7.71 µM (active)
CCOP(=S)(OCC)SCCSCC,inactive,
COP(=O)(NC(C)=O)SC (stereo not given),inactive,
S=C1NCCN1,inactive,
CCOP(=S)(OCC)Oc1ccc2c(C)c(Cl)c(=O)oc2c1,inactive,

SMILES,outcome,AC50
C[N+]1(C)CCCCC1,inactive,
CON=C(C(=O)OC)c1ccccc1CON=C(C)c1cccc(C(F)(F)F)c1,inactive,
CCOP(=S)(Oc1cnc(C(C)(C)C)nc1)OC(C)C (stereo not given),inactive,
CCOP(=S)(OCC)Oc1cc(C)nc(C(C)C)n1,inactive,
CCCOc1nn(C(=O)NS(=O)(=O)c2ccccc2C(=O)OC)c(=O)n1C,inactive,
Cc1ccn2nc(S(=O)(=O)Nc3c(F)cccc3F)nc2n1,inactive,
CCOP(=O)(NC(C)C)Oc1ccc(SC)c(C)c1 (stereo not given),inactive,
O=c1ccc(=O)[nH][nH]1,inactive,
C#CCC1=C(C)C(OC(=O)C2C(C=C(C)C)C2(C)C)CC1=O (stereo not given),inactive,
CNC(=O)Oc1cccc2c1OC(C)(C)O2,inactive,
CCC(=NOC/C=C/Cl)C1=C(O)CC(C2CCOCC2)CC1=O (stereo not given),inactive,
Cc1nn(-c2cc(NS(C)(=O)=O)c(Cl)cc2Cl)c(=O)n1C(F)F,inactive,
CC(=NC#N)N(C)Cc1ccc(Cl)nc1,inactive,
CCOC(=O)COc1cc(-c2nn(C)c(OC(F)F)c2Cl)c(F)cc1Cl,inactive,
CC(C)=CC1C(C(=O)OCN2C(=O)C3=C(CCCC3)C2=O)C1(C)C (stereo not given),inactive,
Nc1c(Cl)cc([N+](=O)[O-])cc1Cl,inactive,
CC(COc1ccc(Oc2ccccc2)cc1)Oc1ccccn1 (stereo not given),inactive,
CSC1=N[C@@](C)(c2ccccc2)C(=O)N1Nc1ccccc1,inactive,
COP(=O)(OC)C(O)C(Cl)(Cl)Cl (stereo not given),inactive,
CN1COCN(Cc2cnc(Cl)s2)C1=N[N+](=O)[O-],inactive,
